Whole data set: some 110,000 compounds, median “z-score” near -0.1, cut for the highest 2% near 2. Many of the other results were omitted from the sample, so the highest values are more common in it than they were. Activity calls are given as the source filed them.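 The calls were made as follows: active = z-score in the third read window above 3 or below -3; inactive = the rest.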
What follows are molecules tested against Metabotropic glutamate receptor 8 (Rattus norvegicus) (UniProt P70579) (assay: rat mGluR8 modulators via GIRK flux, primary screen, cell-based, thallium flux, HTS (AID 488969)). Conditions: HEK293 rat mGluR8, GIRK (G protein-gated inwardly rectifying potassium channel) thallium flux, FluoZin2; at 10 µM; stronger effect = higher value; submaximal glutamate (EC20) added with thallium.
Metabotropic glutamate receptor 8 (Rattus norvegicus), sequence (P70579 whole entry, looked up): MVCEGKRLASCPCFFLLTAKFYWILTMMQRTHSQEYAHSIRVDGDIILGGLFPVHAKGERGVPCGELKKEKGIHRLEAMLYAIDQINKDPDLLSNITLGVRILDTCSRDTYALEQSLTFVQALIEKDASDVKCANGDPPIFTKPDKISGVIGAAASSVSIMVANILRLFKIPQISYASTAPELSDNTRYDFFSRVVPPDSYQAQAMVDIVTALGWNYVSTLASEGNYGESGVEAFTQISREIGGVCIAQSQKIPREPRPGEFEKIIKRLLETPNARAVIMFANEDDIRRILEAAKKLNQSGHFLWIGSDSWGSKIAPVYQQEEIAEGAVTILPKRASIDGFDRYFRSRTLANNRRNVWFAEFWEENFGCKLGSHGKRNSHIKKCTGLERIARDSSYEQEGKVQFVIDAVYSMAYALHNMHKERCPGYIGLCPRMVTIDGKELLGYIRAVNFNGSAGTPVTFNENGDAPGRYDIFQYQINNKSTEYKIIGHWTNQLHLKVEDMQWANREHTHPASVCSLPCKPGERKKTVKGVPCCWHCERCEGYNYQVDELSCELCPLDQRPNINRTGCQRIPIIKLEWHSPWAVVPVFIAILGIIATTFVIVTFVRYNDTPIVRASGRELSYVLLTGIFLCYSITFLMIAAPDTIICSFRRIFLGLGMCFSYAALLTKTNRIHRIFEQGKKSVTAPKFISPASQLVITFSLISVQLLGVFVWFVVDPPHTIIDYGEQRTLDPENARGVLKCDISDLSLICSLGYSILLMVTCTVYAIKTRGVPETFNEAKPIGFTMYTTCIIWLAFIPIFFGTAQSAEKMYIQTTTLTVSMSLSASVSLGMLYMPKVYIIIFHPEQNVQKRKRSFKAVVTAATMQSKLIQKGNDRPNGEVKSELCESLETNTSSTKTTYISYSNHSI
Work on `Cc1ccc(SCc2cc(-c3ccc(Cl)cc3)on2)cc1` yielded a z-score of 0.048. In the case of `Cn1c(=O)[nH]c(=O)c2c1nc(NC1CCCCC1)n2Cc1ccccc1`, the z-score is reported as 0.331. In the case of `COc1ccc(C(=O)NC(=S)Nc2nc(C)c(C(=O)N(C)C)s2)cc1`, the z-score is reported as -0.0547. `Cc1ccc(S(=O)(=O)N(CCC(=O)O)Cc2ccc(Cl)cc2)cc1` gave a z-score of -0.125. Molecule `O=c1[nH]c(CN2CCN(c3ccccc3)CC2)nc2ccccc12` has a z-score of 0.214. `CCOc1c2ccc(C(=O)NCCc3ccc(C)cc3)cc2nn1CC` gave a z-score of -0.287. In the case of `O=C(NC(=S)Nc1cc([N+](=O)[O-])ccc1Cl)c1ccccc1`, the z-score is reported as 12.9 (active). For `COC(=O)c1ccc(CSc2nnc(Nc3ccccc3OC)s2)o1`, the z-score was 4.01 (active). With `O=C(/C=C/c1ccccc1)N1CCC(c2ccccc2)C1` (stereo unspecified) the z-score was -0.0939. In the case of `O=C(NNC(=O)C1CCCO1)c1ccc(F)cc1` (stereo unspecified), the z-score is reported as -0.154. In the case of `COc1ccc(N(C)S(=O)(=O)c2cccc(C(=O)OCC(=O)Nc3sc4c(c3C#N)CCCCC4)c2)cc1`, the z-score is reported as 0.379. `OCCCCCN=c1cc(-c2ccccc2)oc2ccc(Cl)cc12` showed a z-score of -0.493. Work on `CC(=O)NS(=O)(=O)c1ccc(NC(=O)COc2ccc(C(=O)c3ccccc3)cc2)cc1` yielded a z-score of 0.359. With `O=C(/C=C/c1cccs1)Nc1ccc(Br)cn1` the z-score was -0.222. For `Cc1nc(NCCc2ccc(S(N)(=O)=O)cc2)c2c(C)c(C)sc2n1`, the z-score was 6.05 (active). Work on `CC1=C(C(=O)N2CCCCC2)C(c2cccs2)C2=C(CCCC2=O)N1` (stereo unspecified) yielded a z-score of 0.187. `CCC1CCCCN1Cc1ccc(OC)c(C)c1C` (stereo unspecified) was tested, and the z-score was 0.363. For `CC(Sc1ccc(Cl)cc1)C(=O)Nc1ccc(S(=O)(=O)N2CCOCC2)cc1` (stereo unspecified), the z-score was 0.967. Work on `C[N+]1(CC2COC3(CCCCC3)O2)CCCC1` (stereo unspecified) yielded a z-score of -0.214. For `COc1cc(-n2c(=O)c3ccccc3n(Cc3ccccc3)c2=O)cc(OC)c1OC`, the z-score was -0.047. In the case of `CCCn1c(=N)n(CCOc2ccc(OC)cc2)c2ccccc21`, the z-score is reported as 3.04 (active). With `CC1(C)Cc2nc(N3CCOCC3)c(C#N)cc2CO1` the z-score was -0.0959. `Cc1ccc(NC(=O)CCn2cccc2)cc1Cl` was tested, and the z-score was -0.079. With `Cc1cc(NC(=O)C(=O)NCCN2CCN(C(=O)c3cccs3)CC2)ccc1Br` the z-score was -0.64. In the case of `O=C(NC1CCCCCC1)C1c2ccccc2C(=O)N1CCCN1CCOCC1` (stereo unspecified), the z-score is reported as -0.316. For `CCN(CC)C(=O)C1CCCN(C(=O)Nc2ccc(NC(=O)N3CCCC(C(=O)N(CC)CC)C3)cc2)C1` (stereo unspecified), the z-score was -0.196. `O=C1C(Cl)=C(N2CCOCC2)C(=O)N1c1cccc(Cl)c1` was tested, and the z-score was 13.9 (active). For `COC(=O)c1ccc(C(C(=O)NCc2ccccc2)N(Cc2cccs2)C(=O)c2cnccn2)cc1` (stereo unspecified), the z-score was -0.245. For `O=C(NC1CCc2ccccc21)C1CCN(S(=O)(=O)c2ccc(Cl)cc2)CC1` (stereo unspecified), the z-score was 2.31. For `Cc1ccc(Nc2cc(C)nn2-c2nc(C)cc(C)n2)cc1`, the z-score was 0.547. In the case of `Cc1cc(N2CCC(C(=O)NC3CC3)CC2)nc(-c2ccccc2)n1`, the z-score is reported as 1.41. In the case of `O=C(CSCc1ccccc1)N=Nc1c(O)[nH]c2ccccc12`, the z-score is reported as 6.08 (active). For `CCN1C(=O)/C(=C/c2ccc(C)s2)NC1=S`, the z-score was 15.1 (active). In the case of `CC(C)(C)n1ncc2c(=O)n(Cc3ccc(Cl)cc3Cl)cnc21`, the z-score is reported as -1.25. For `O=C(CSc1ncnc2c1cnn2-c1ccc(Cl)cc1)NCc1ccc2c(c1)OCO2`, the z-score was 3.12 (active). `Cc1cc(C(=O)NCCCC(=O)O)c(C)o1` showed a z-score of -0.154. With `COc1ccc(-c2nnc(NC(=O)C3=COCCO3)o2)cc1` the z-score was 0.731. With `O=C(Nc1cc(Cl)cc(Cl)c1)C1CCC(=O)N1Cc1ccccc1Cl` (stereo unspecified) the z-score was -0.359. Molecule `CC(=O)C1=C(C)NC(SCc2cccc3ccccc23)=C(C#N)C1c1ccco1` (stereo unspecified) has a z-score of 0.063. Work on `CCOC(=O)N1CCN(C(=O)c2ccc3c(=O)n(Cc4ccc(Cl)cc4)c(=S)[nH]c3c2)CC1` yielded a z-score of 0.798. `CC(C)(C)C1CCC2(CC1)NC(=S)N(c1ccccc1)N2` (stereo unspecified) showed a z-score of 0.0264. Molecule `O=C(NCCc1ccccc1F)/C(=C/c1cccnc1)NC(=O)c1ccccc1` has a z-score of 0.0991. For `CC(=O)CCc1ccc2oc(C(=O)O)c(C)c2c1`, the z-score was -0.497. `COc1ccc2occ(C(=O)c3cccs3)c2c1` was tested, and the z-score was 0.191. For `O=C(NC(=S)Nc1ccc(N2CCOCC2)c(Cl)c1)c1cncc(Br)c1`, the z-score was 7.69 (active). `Cc1cnc(NC(=O)COc2cccc3c2OC(C)(C)C3)s1` was tested, and the z-score was 0.713. Work on `CCCC(=O)NC(=S)Nc1cccc(Cl)c1N1CCCCC1` yielded a z-score of 0.12. Work on `CC1CCCCN1S(=O)(=O)c1ccc(NC(=O)c2cccs2)cc1` (stereo unspecified) yielded a z-score of -0.377. `Cc1c(NC(=O)COC(=O)C(c2ccc(Cl)cc2)C(C)C)c(=O)n(-c2ccccc2)n1C` (stereo unspecified) gave a z-score of -0.457. `CC(=O)N1c2ccccc2Oc2cc3ccccc3cc21` gave a z-score of -0.261. In the case of `CCOc1ccc(C2=C(C=Nc3c(C)n(C)n(-c4ccccc4)c3=O)C(c3ccc(F)cc3)c3ccccc3O2)cc1` (stereo unspecified), the z-score is reported as 1.53. For `Cc1c(C(=O)NC(=S)Nc2ccccc2N2CCCC2)cccc1[N+](=O)[O-]`, the z-score was 3.83 (active). For `FC(F)(F)c1nnc2ccc(N3CCCC3)nn12`, the z-score was -0.343. `CCc1ccc(OCC(=O)NC(=S)Nc2ccc(F)cc2)c(Br)c1` was tested, and the z-score was 0.182. `CC(C)c1ccc(/C=N/Nc2ccc(C(=O)O)cc2)cc1` was tested, and the z-score was -0.222. `CON(c1nc(Cl)nc(N(C)C)n1)S(=O)(=O)c1ccccc1Cl` gave a z-score of 2.79.

From PubChem BioAssay AID488969 (Vanderbilt High Throughput Screening Facility, 2010)
